# Values of other authors as cited in PubChem BioAssay AID977611.
# Out of some 3,900 compounds screened, about 3,900 (100%) were called active. No cut-off is given here; in the data, nearly all actives have Kd up to about 4200 µM. So high a share suggests a set chosen from earlier hits. The list shows a part of the results. *1 amine or outer side, *2 acyl side, *3 side chain or, on linkers, in order; H or OH if unused. Where a SMILES comes first, the peptide text is derived from it. Non-standard residues stand in square brackets, D forms with d. Square brackets hold non-standard residues; d marks the D form. Residues, ends and D or L forms follow the SMILES beside them. Peptide text beside a SMILES is read from it. [ ]: non-standard residue; d: D form. * marks the point of attachment. Thr(P(OH)3+) = C[C@@H](O[P+](O)(O)O)[C@H](N)C(=O)O; X1 = C[C@H](O[P+](O)(O)O)[C@H](N[*:1])C(=O)[*:2]; Lys(Me3) = C[N+](C)(C)CCCC[C@H](N)C(=O)O; Orn(CH(NH2)2) = NC(N)NCCC[C@H](N)C(=O)O; Benzoyl(4-Br) = O=C(c1ccc(Br)cc1)*; Lys(Me2) = CN(C)CCCC[C@H](N)C(=O)O; Benzoyl(4-F) = O=C(c1ccc(F)cc1)*
# Assay: PubChem AID 977611
# Settings: PDB protein-ligand complexes, literature Kd
compound,measurement,setting,value
COc1cc(-c2ccc3ncc(-c4cccc([C@@H](O)NCCN(C)C)c4)n3n2)ccc1O,Kd,"protein: Death-associated protein kinase 1 DAPK1, PDB entry 4txc",0.24 µM (active)
CC(C)C[C@H](NC(=O)[C@@H]1CCCN1C(=O)[C@@H]1CCCN1C(=O)[C@@H](NC(=O)[C@@H]1CCCN1C(=O)[C@H](CC(C)C)NC(=O)[C@@H](N)CC(C)C)[C@@H](C)O)C(=O)N[C@@H](CO)C(=O)N1CCC[C@H]1C(=O)N[C@@H](CO)C(=O)N[C@@H](CCCNC(N)N)C(=O)N[C@@H](CCCNC(N)N)C(=O)N[C@@H](CO)C(=O)NCC(=O)O (H-LLPTPPLSPS[Orn(CH(NH2)2)][Orn(CH(NH2)2)]SG-OH),Kd,"protein: Bin1C SH3 domain, PDB entry 1mv0",93.3 µM (active)
CC(C)[C@H](NC(=O)[C@H](CCCCN)NC(=O)[C@H](CCCNC(N)N)NC(=O)[C@H](CCCCN)NC(=O)[C@H](CCCCN)NC(=O)[C@H](CCCCN)NC(=O)[C@@H]1CCCN1C(=O)[C@@H]1CCCN1C(=O)[C@H](CO)NC(=O)CN)C(=O)NCC(=O)O (H-GSPPKKK[Orn(CH(NH2)2)]KVG-OH),Kd,"protein: IMPORTIN SUBUNIT ALPHA-1A, PDB entry 4b8o",0.004 µM (active)
CC(C)[C@H](NC(=O)[C@H](C)NC(=O)[C@@H](NC(=O)[C@@H](N)CCCCN)C(C)C)C(=O)N[C@H](C(=O)N[C@@H](CCCNC(N)N)C(=O)N[C@H](C(=O)N1CCC[C@H]1C(=O)N1CCC[C@H]1C(=O)N[C@@H](CCCCN)C(=O)O)[C@@H](C)O[P+](O)(O)O)C(C)C (H-KVAVV[Orn(CH(NH2)2)][Thr(P(OH)3+)]PPK-OH),Kd,"protein: anti-ptau heavy chain and anti-ptau light chain, PDB entry 4glr",0.00035 µM (active)
CC(C)C[C@H](NC(=O)CNC(=O)[C@H](CO)NC(=O)[C@@H]1CCCN1C(=O)[C@@H](N)CC(C)C)C(=O)N[C@@H](CC(C)C)C(=O)N[C@H](C(=O)N1CCC[C@H]1C(=O)N1CCC[C@H]1C(=O)N[C@@H](CCC(N)=O)C(=O)N[C@@H](CO[P+](O)(O)O)C(=O)NCC(=O)O)[C@H](C)O[P+](O)(O)O,Kd,"protein: Skp1-Fbw7, PDB entry 2ovq",0.07 µM (active)
CC(=O)N1CCC[C@H]1C(=O)N1CCC[C@H]1C(=O)NCC(=O)N1CCC[C@H]1C(=O)N1CCC[C@H]1C(=O)NCC(=O)N1CCC[C@H]1C(=O)N[C@H](C(=O)NCC(=O)N1CCC[C@H]1C(=O)N[C@@H](CCCNC(N)N)C(=O)NCC(=O)N1CCC[C@H]1C(=O)N1CCC[C@H]1C(=O)NCC(=O)N1CCC[C@H]1C(=O)N1CCC[C@H]1C(=O)O)[C@@H](C)O (Ac-PPGPPGPTGP[Orn(CH(NH2)2)]GPPGPP-OH),Kd,"protein: HSP47, PDB entry 3zha",1 µM (active)
CC(C)[C@H](NC(=O)[C@H](CO)NC(=O)[C@@H](NC(=O)[C@@H](N)CCCCN)C(C)C)C(=O)N[C@H](C(=O)N[C@@H](CCCNC(N)N)C(=O)N[C@H](C(=O)N1CCC[C@H]1C(=O)N1CCC[C@H]1C(=O)N[C@@H](CCCCN)C(=O)N[C@@H](CO)C(=O)N1CCC[C@H]1C(=O)N[C@@H](CO)C(=O)O)[C@H](C)O[P+](O)(O)O)C(C)C (H-KVSVV[Orn(CH(NH2)2)][X1]PPKSPS-OH),Kd,"protein: Pin1 WWdomain, PDB entry 1i8h",29 µM (active)
CNC(CSSC[C@H](NC(=O)CC[C@H](N)C(=O)O)C(=O)NCC(=O)O)C(=O)NCC(=O)O (stereo partly drawn),Kd,"protein: PUTATIVE AMINO ACID BINDING PROTEIN, PDB entry 4c0r",12.2 µM (active)
N[C@@H](CCC(=O)N[C@@H](CS)C(=O)NCC(=O)O)C(=O)O,Kd,"protein: mitochondrial ABC transporter, Atm1, PDB entry 4myh",23 µM (active)
same,Kd,"protein: protein yqjG, PDB entry 4g0l",6.5 µM (active)
H-SQEKFFQELFDS-OH,Kd,"protein: Peroxisomal Membrane Anchor Protein Pex14, PDB entry 2w85",9.17 µM (active)
CC(C)C[C@H](NC(=O)[C@H](CC(C)C)NC(=O)[C@H](CCC(=O)O)NC(=O)[C@@H](N)CO)C(=O)N[C@@H](CCCCN)C(=O)N[C@@H](Cc1ccc(O)cc1)C(=O)N[C@@H](CC(C)C)C(=O)N[C@H](C(=O)N[C@H](C(=O)O)[C@@H](C)O)[C@@H](C)O (H-SELLKYLTT-OH),Kd,"protein: the ligand binding domain (LBD) of the estrogen-related receptor ? (ERR?, NR3B1), PDB entry 1xb7",0.6 µM (active)
NS(=O)(=O)c1ccc(CNc2ncnc(NCc3ccccc3)c2[N+](=O)[O-])cc1,Kd,"protein: human carbonic anhydrase II, PDB entry 3mhm",0.1 µM (active)
CC(C)[C@H](NC(=O)[C@H](CCCCN(C)C)NC(=O)[C@H](CO)NC(=O)[C@H](CCCN=C(N)N)NC(=O)[C@H](C)NC(=O)[C@@H](NC(=O)[C@@H](N)CCCN=C(N)N)[C@@H](C)O)C(=O)O (H-RTARS[Lys(Me2)]V-OH),Kd,"protein: Chromodomain-helicase-DNA-binding protein 1 CHD1, PDB entry 4o42",22 µM (active)
CC(C)[C@H](NC(=O)[C@H](CCCC[N+](C)(C)C)NC(=O)[C@H](CO)NC(=O)[C@H](CCCN=C(N)N)NC(=O)[C@H](C)NC(=O)[C@H](C)NC(=O)[C@@H](N)CCCN=C(N)N)C(=O)O (tested in a mixture with another compound) (H-RAARS[Lys(Me3)]V-OH),Kd,"protein: Chromodomain-helicase-DNA-binding protein 1 CHD1, PDB entry 4nw2",29 µM (active)
CC[C@H](C)[C@H](NC(=O)[C@@H](N)CC(N)=O)C(=O)N[C@H](C(=O)N[C@@H](CCC(N)=O)C(=O)N1CCC[C@H]1C(=O)N[C@H](C(=O)N[C@@H](CCC(N)=O)C(=O)N[C@@H](CCC(N)=O)C(=O)N[C@@H](CO)C(=O)N[C@H](C(=O)O)[C@@H](C)O)[C@@H](C)O[P+](O)(O)O)[C@@H](C)O[P+](O)(O)O (H-NI[Thr(P(OH)3+)]QP[Thr(P(OH)3+)]QQST-OH),Kd,"protein: the yeast Dun1 FHA domain, PDB entry 2jql",0.3 µM (active)
CC[C@H](C)[C@H](NC(=O)[C@@H](N)CC(N)=O)C(=O)N[C@H](C(=O)N[C@@H](CCC(N)=O)C(=O)N1CCC[C@H]1C(=O)N[C@H](C(=O)N[C@@H](CCC(N)=O)C(=O)N[C@@H](CCC(N)=O)C(=O)N[C@@H](CO)C(=O)N[C@H](C(=O)O)[C@@H](C)O)[C@@H](C)O)[C@@H](C)O[P+](O)(O)O (H-NI[Thr(P(OH)3+)]QPTQQST-OH),Kd,"protein: Rad53 FHA1 domain, PDB entry 2jqi",10 µM (active)
Cn1c[n+]([C@@H]2O[C@H](CO[P+](O)(O)O[P+](O)(O)O)[C@@H](O)[C@H]2O)c2c1C(=O)NC(N)N2 (stereo partly drawn),Kd,"protein: rRNA N-glycosidase, PDB entry 4emf",0.0839 µM (active)
Cn1c[n+]([C@@H]2O[C@H](CO[P+](O)(O)O[P+](O)(O)O[P+](O)(O)O)[C@@H](O)[C@H]2O)c2c1C(=O)NC(N)N2 (stereo partly drawn),Kd,"protein: rRNA N-glycosidase, PDB entry 4emr",0.0321 µM (active)
C[C@H]1COCCN1C[C@H]1CN(S(=O)(=O)c2cccs2)CCN1c1ccc([C@@](C)(O)C(F)(F)F)cc1,Kd,"protein: Glucokinase regulatory protein, PDB entry 4ly9",0.007 µM (active)
COC(=O)c1cc(Nc2ncnc3[nH]ccc23)ccc1Br,Kd,"protein: TAU-TUBULIN KINASE 1, PDB entry 4btm",4.1 µM (active)
CC[C@H](C)[C@H](NC(=O)[C@H](CC(C)C)NC(=O)[C@H](CCCNC(N)N)NC(=O)[C@@H](N)CC(N)=O)C(=O)N[C@@H](CC(C)C)C(=O)O (H-N[Orn(CH(NH2)2)]LIL-OH),Kd,"protein: Chaperone protein DnaK, PDB entry 4ezy",2.26 µM (active)
CC[C@H](C)[C@H](NC(=O)[C@H](C)NC(=O)[C@H](CCC(=O)O)NC(=O)[C@H](CCCNC(N)N)NC(=O)[C@H](CC(C)C)NC(=O)[C@H](Cc1ccc(O)cc1)NC(=O)[C@H](CCCNC(N)N)NC(=O)[C@H](CC(=O)O)NC(=O)[C@H](CC(=O)O)NC(=O)[C@@H](N)CC(=O)O)C(=O)N[C@@H](CCC(N)=O)C(=O)N[C@@H](CCC(=O)O)C(=O)N[C@@H](Cc1ccc(O)cc1)C(=O)N[C@@H](CC(=O)O)C(=O)N[C@@H](CC(N)=O)C(=O)N[C@H](C(=O)N[C@@H](C)C(=O)N[C@@H](CCCCN)C(=O)O)[C@@H](C)CC (H-DDD[Orn(CH(NH2)2)]YL[Orn(CH(NH2)2)]EAIQEYDNIAK-OH),Kd,"protein: N terminal domain of Harmonin, PDB entry 2kbr",25.4 µM (active)
CC[C@H](C)[C@H](NC(=O)[C@@H](N)CCCNC(N)N)C(=O)N[C@@H](CCC(N)=O)C(=O)N[C@@H](CCCNC(N)N)C(=O)N[C@@H](CC(N)=O)C(=O)N[C@@H](CCCCN)C(=O)N[C@@H](C)C(=O)N[C@@H](C)C(=O)N[C@@H](C)C(=O)N[C@@H](CC(C)C)C(=O)N[C@@H](CC(C)C)C(=O)N[C@@H](CCCNC(N)N)C(=O)N[C@@H](CC(C)C)C(=O)N[C@@H](C)C(=O)N[C@@H](C)C(=O)N[C@@H](CCCNC(N)N)C(=O)O (H-[Orn(CH(NH2)2)]IQ[Orn(CH(NH2)2)]NKAAALL[Orn(CH(NH2)2)]LAA[Orn(CH(NH2)2)]-OH),Kd,"protein: RPA32(C-terminal domain of Replication protein A,172-270), PDB entry 1dpu",1 µM (active)
CC[C@H](C)[C@H](NC(=O)[C@H](CC(N)=O)NC(=O)[C@H](CCSC)NC(=O)[C@@H](N)CCCNC(N)N)C(=O)N[C@@H](CCC(N)=O)C(=O)N[C@@H](CCSC)C(=O)N[C@@H](CC(C)C)C(=O)N[C@@H](CC(C)C)C(=O)N[C@@H](CCC(=O)O)C(=O)N[C@@H](C)C(=O)N[C@@H](C)C(=O)N[C@@H](CC(=O)O)C(=O)N[C@@H](Cc1ccc(O)cc1)C(=O)N[C@@H](CC(C)C)C(=O)N[C@@H](CCC(=O)O)C(=O)N[C@@H](CCCNC(N)N)C(=O)O (H-[Orn(CH(NH2)2)]MNIQMLLEAADYLE[Orn(CH(NH2)2)]-OH),Kd,"protein: mammalian Sin3A PAH2 domain, PDB entry 1g1e",0.029 µM (active)
same,Kd,"protein: mammalian mSin3A (mSin3A) PAH2 domain, PDB entry 1s5q",5.2 µM (active)
H-EDMYRAADEIAKE-OH,Kd,"protein: E3 ubiquitin-protein ligase RNF31 HOIP 5-180, PDB entry 4oyk",0.18 µM (active)
CO/N=C(\C(=O)N[C@@H]1C(=O)N2C(C(=O)O)=C(COC(C)=O)CS[C@H]12)c1csc(N)n1,Kd,"protein: PA4794, PDB entry 4kot",3.5 µM (active)
CO/N=C(\C(=O)N[C@@H]1C(=O)N2C(C(=O)O)=C(COC(N)=O)CS[C@H]12)c1ccco1,Kd,"protein: PA4794, PDB entry 4kov",177 µM (active)
Cc1oc2ccc(NS(=O)(=O)c3ccc(Cl)cc3)cc2c1C(=O)O,Kd,"protein: Non-structural protein 5, PDB entry 3vws",225 µM (active)
H-WPK(Ac)SII-OH,Kd,"protein: Golgi-associated PDZ and coiled-coil motif-containing protein CAL PDZ (CALP) domain, PDB entry 4nmp",91.9 µM (active)
CC[C@H](C)[C@H](NC(=O)[C@H](CCCCNC(=O)c1ccc(F)cc1)NC(=O)[C@H](CO)NC(=O)[C@@H](NC(=O)[C@@H]1CCCN1C(=O)[C@@H](N)Cc1c[nH]c2ccccc12)[C@@H](C)O)C(=O)O (H-WPTSK(Benzoyl(4-F))I-OH),Kd,"protein: Golgi-associated PDZ and coiled-coil motif-containing protein CAL PDZ (CALP) domain, PDB entry 4nms",11.4 µM (active)
CC[C@H](C)[C@H](NC(=O)[C@H](CCCCNC(=O)c1ccc(Br)cc1)NC(=O)[C@H](CO)NC(=O)[C@@H](NC(=O)[C@@H]1CCCN1C(=O)[C@@H](N)Cc1c[nH]c2ccccc12)[C@@H](C)O)C(=O)O (H-WPTSK(Benzoyl(4-Br))I-OH),Kd,"protein: Golgi-associated PDZ and coiled-coil motif-containing protein CAL PDZ (CALP) domain, PDB entry 4nmv",11.1 µM (active)
